Screens as filed in PubChem.
Most compounds without a hit are left out; they make up all but 11% or so of the library.
Luciferase inh – Firefly luciferase inhibition profiling of diverse chemical library using quantitative high-throughput screening | Luciferin 4-monooxygenase (Photinus pyralis), P08659 | purified P. pyralis luciferase, luminescence, biochemical | Potency, µM (series often up to 115 µM), most hits filed as inhibitors | 76,000 compounds, 2.5% hits | AID 1347043, 2019; note: nearly all actives have a fitted effect of over 65% in size
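Luminescence read by CCD imaging after purified firefly luciferase (10nM final) was added to substrate buffer holding 10uM D-luciferin and 10uM ATP, pH 7.5, pre-dosed with compound.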
HEK cytotox – Cytotoxic Profiling in HEK 293 Cell Line of Diverse Libraries Using Quantitative High-Throughput Screening; Potency, µM (titrated, usually from 115 µM), actives largely listed as inhibitors; 94,000 compounds, 6.6% hits; AID 1345083, 2018; HEK 293 viability, ATP luminescence (CellTiter-Glo), 48-72 h; note: nearly all actives have a fitted effect of over 60% in size
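HEK 293 cells seeded at 250 cells/well were exposed to compound for 48 or 72 hr at 37 degree Celsius. Viability taken as ATP content by CellTiter-Glo luminescence.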
NPR1 antag – Natriuretic polypeptide receptor (hNpr1) antagonism - Primary qHTS; Potency, µM (titrated, usually from 46.3 µM), most hits filed as inhibitors; AID 1347048, 2019; HEK293 hNpr1 GloSensor cGMP, ANP-stimulated luminescence; 76,000 compounds, 1.6% hits; Atrial natriuretic peptide receptor 1 (Homo sapiens), P16066; calls by dose curve; note: nearly all actives have a fitted effect of over 60% in size
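Compound pre-incubated 30 min at room temperature on GloSensor-loaded HEK293 cells stably carrying hNpr1 and the pGS-40F cGMP biosensor. Stimulation uses hNppA at 0.1 nM final; luminescence is taken at baseline and 20 min post-agonist.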
3T3 cytotox – Cytotoxic Profiling in NIH 3T3 Cell Line of Diverse Libraries Using Quantitative High-Throughput Screening; NIH 3T3 viability, CellTiter-Glo ATP luminescence, 48-72 h; Potency, µM (top dose mostly 96.7 µM), actives largely listed as inhibitors; 94,000 compounds, 4.3% hits; note: nearly all actives have a fitted effect of over 55% in size
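ATP-dependent luminescence (CellTiter-Glo) served as the viability signal for NIH 3T3 cells treated with compound for 48 or 72 hr at 37 °C.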
A number is an active result; 0 = inactive; ? = inconclusive; - = no result shown; ! = a repeat was not active. Unless noted, calls come from the whole dose curve; as a rule, active = well fitted curve in the direction sought with a large enough effect; inconclusive = small, poorly fitted or top-dose-only effect, or another doubt; inactive = no such curve, though single readings can be large; an effect the other way counts as inactive or inconclusive.

SMILES	Luciferase inh	HEK cytotox	NPR1 antag	3T3 cytotox
CCCN(C)c1nccnc1OC1CCN(C(=O)C2CCCCC2)C1 (stereo not given)	?	?	0	0
CCC(=O)N1CCc2c(C(=O)Nc3ccc(OC)c(OC)c3)cccc21	0	0	0	0
CCOc1cccc2c1OC[C@@H]1CN(CCC#N)C(=O)CCN(C(=O)c3cccs3)[C@H]21	-	0	-	?
COc1ccc(-c2cc(-c3ccc4c(c3)C(=O)NC4)cn3cncc23)cc1	0	?	0	?
COc1ccccc1-c1cccc(CN2CCC(N[S+](=O)([O-])c3c(C)noc3C)CC2)c1	-	35µM	-	35µM
CC(Oc1cccc(Cl)c1)C(=O)Nc1ccc2c(N3CCOCC3)ncnc2c1 (stereo not given)	0	45µM	0	?
COc1ccccc1-c1ccc2ncc(Nc3ccc(CN4CCN(C)CC4)cc3)n2n1	0	50.1µM	0	25.1µM
CCCCN1C(=O)c2ccccc2C(C(=O)NCc2cccnc2)C12CCCCC2 (stereo not given)	0	?	0	0
O=C(C1CCCCC1)N1CCC2(CC1)CC(Cc1nc(-c3cnccn3)no1)CCO2 (stereo not given)	-	0	-	0
Cc1c(-c2ccc(F)cc2)[nH]c2ccc(CNC(=O)c3n[nH]c4c3CCCC4)cc12	15.8µM	?	15.8µM	31.6µM
Cc1cc(Cl)ccc1-c1ccccc1CN	-	?	-	22µM
Cc1ccc(-c2cc3c(=O)n(CCNC(=O)c4ccccc4F)ccn3n2)cc1C	2µM	?	0	0
O=C1CCCCCN1C1CCN(Cc2ccccc2C(F)(F)F)CC1	0	79µM	0	?
CCc1nc2c(c(-c3ccc(Cl)cc3)n1)CCN([S+](=O)([O-])c1ccccc1)CC2	0	35.5µM	0	?
O=C(NC1CCN(Cc2ccccc2)CC1)c1cccc2c1CCN2C(=O)c1ccccc1	0	40µM	0	?
O=[S+]([O-])(c1cccs1)N1CCCC2(CC(Cc3ccccc3)=NO2)C1 (stereo not given)	0	?	0	0
Cc1nn(-c2ccccc2)c2c1C(C1CC1)N(C1CCN(C(=O)c3ccc(Cl)cc3)CC1)C2=O (stereo not given)	-	0	-	0
CCOc1ccc(C(=O)NC2CCCN(c3cc(-c4ccc(OC)cc4)[nH]n3)C2)cc1 (stereo not given)	?	?	0	0
O=C1NCC2(CCN(C(=O)c3cn(CCC4CCCCN4)nn3)CC2)O1 (stereo not given)	0	0	0	0
Cc1cc(C)n(CCC(=O)N2c3ccccc3CC2c2noc(C3CCOCC3)n2)n1 (stereo not given)	25µM	?	0	?
CCCCCNC(=O)CC(c1cccc(OC)c1OC)c1c[nH]c2c(CC)cccc12 (stereo not given)	0	45µM	0	?
COc1ccccc1CCC(=O)N1CCCN(c2cc(-c3ccc(Cl)cc3)[nH]n2)CC1	0	?	0	35.5µM
CC1(COc2cccnc2)COc2ccc(C(=O)NCc3cnccn3)cc2N1 (stereo not given)	0	?	0	0
COc1ccc2cc(C3CN(CCC(=O)NC(C)(C)C)CCO3)ccc2c1 (stereo not given)	?	44.7µM	?	?
O=C(NCCc1ccccn1)C1CCN(C(=O)c2ccc(-c3cccs3)cc2)CC1	-	0	-	0
SMILES	Luciferase inh	HEK cytotox	NPR1 antag	3T3 cytotox
Cc1nn(-c2ccc(C(C)C)cc2)c(C)c1[C@@H]1C=C[C@@H](NC(=O)NCc2ccccc2)C1	?	25µM	7.1µM	25µM
Cc1ccc(-c2cc(N3CCCN(C(=O)c4ccccn4)CC3)n[nH]2)cc1C	0	?	0	0
CN(C)C(=O)C1CCCN(Cc2cccc(-c3cccs3)c2)C1 (stereo not given)	-	100µM	-	?
COc1ccc(-c2cc3c(nc2-c2ccccc2)nc(C(=O)NCCN(C)C)n3C)cn1	0	?	0	79.4µM
CCOCCOC1CCN(C(=O)c2cccc3[nH]ccc23)CC1	35.5µM	0	0	0
Cc1ccc(CN2CCCC(c3nc(-c4cccnc4)no3)CCNC(=O)CC2)o1 (stereo not given)	0	?	0	?
Cc1ccc(CNC(=O)N2CCCC(c3noc(COc4ccccc4)n3)C2)cc1 (stereo not given)	0	?	0	?
CC1=C[C@@H](CNS(C)(=O)=O)[C@H](C(C)C)C[C@H]1Cc1nc2ccc(Cl)cc2[nH]1	0	100µM	?	?
CC(NC(=O)c1cccc2c1CCN2C(=O)Nc1ccc(F)cc1)c1ccccn1 (stereo not given)	0.79µM	?	11µM	?
O=c1n(-c2ccc(C(F)(F)F)cc2)nc2n1CCN(Cc1ccc(F)cc1)C2	0	32µM!	0	40µM
CN(C)Cc1cn([C@H]2CO[C@H]3[C@@H]2OC[C@H]3O)nn1	0	0	0	0
Cc1ccc(NC(=O)N2CCCCC2c2noc(COc3ccc(F)cc3)n2)cc1F (stereo not given)	0	45µM	0	?
COc1ccc(-c2cc(C[C@@H]3CC[C@H](O)[C@@H](CNC4CCOCC4)O3)no2)cc1	?	0	?	0
NCc1cccc(-c2cc(F)cc(F)c2)c1	-	?	-	89.1µM
Cc1nc(N2CCCCC2)n(CC(=O)Nc2cccc(F)c2)c(=O)c1C	0	0	0	0
COc1ccc(C(=O)N2CCC(Cc3nc(-c4ccncc4)n[nH]3)CC2)cc1	-	0	-	?
NC(=O)c1cccc(-c2ncc3c(n2)OCCN(c2ccccc2)C3=O)c1	45µM	?	0	?
OCCN1CCN(c2ccc(-c3nc(-c4cccc(C(F)(F)F)c4)no3)cn2)CC1	28.2µM	?	?	25.1µM
O=C(NCc1ccccc1F)c1ccc2c(c1)CN(Cc1cccc(F)c1F)CCO2	0	?	0	?
CSc1cccc(NC(=O)c2ccc3c(c2)N(C)C2CCCCCN2C3=O)c1 (stereo not given)	?	17.8µM	0	31.6µM
Cn1ncc2c(C(=O)NCc3cccnc3)cc(-c3ccc([S+](C)(=O)[O-])cc3)nc21	-	0	-	?
Cc1ccc(-n2cc(CN3CCn4nc(C(O)c5nccn5C)cc4C3)cn2)cc1 (stereo not given)	?	0	0	0
Cc1ccc(-c2cc3c(=O)n(CCNC(=O)c4ccc(Cl)cc4)ccn3n2)c(C)c1	0	39.8µM	0	?
CC(NC(=O)c1ccc2cccc(F)c2n1)c1ccccc1-n1cccn1 (stereo not given)	35µM	?	0	?
Cc1cc(C)c(CNC(=O)c2nc(-c3ccc(CN(C)C)cc3)cc3[nH]ccc23)c(=O)[nH]1	?	?	0	100µM
NCc1ccc(-c2ccc(OC(F)(F)F)cc2)cc1	-	25.1µM	-	25.1µM
CN(C)C(=O)N1CCN(c2cc(Cl)ncn2)C(=O)C1	-	0	-	?
COCCc1nc(-c2cnc(C3CC3)nc2)n(-c2ccc(F)cc2F)n1	0	?	0	89µM
COc1ccc(-c2ccc3c(c2)C(=O)N2CC[C@H](NC(=O)c4cccs4)[C@H]2C(=O)N3)cc1	25µM	0	0	0
Cc1nnc(N2CCC(CO)(CN3CCCC3)CC2)c2ccccc12	0	0	0	0
